Screening results deposited in PubChem by several laboratories.
Most compounds without a hit are left out; they make up all but 32% or so of the library.
CYP2C19 activ = increases human CYP2C19 enzyme activity | activation factor at 5 µM | AID 1025 | P33261 | 96,000 tested, under 10 active | recombinant CYP2C19, luciferin-H EGE luminescence; stronger effect = higher value; 0 = fully inhibited enzyme, 1 = untreated enzyme;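 active = activation factor of at least 2 at 5 µM in the primary screen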;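 also: 0 = wells with 2.5 mM tranylcypromine and 1 = vehicle-only wells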
CYP2C9 activ = increases human cytochrome P450 2C9 activity; recombinant CYP2C9, luciferin-H conversion, luminescence; stronger effect = higher value; factor 1 = untreated enzyme, 0 = blocked; 96,000 compounds, 1.4% hits; activation factor at 5 µM;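 active = activation factor of 2 or more for CYP2C9 at a 5 µM dose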;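 also: 0 = sulfaphenazole-blocked wells and 1 = vehicle-only wells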
PostGolgi yeast = growth inhibition of a yeast mutant, post-Golgi transport screen. inhibition, % at 10 µM. 98,000 compounds, 0.9% hits. post-Golgi transport phenotypic cell assay. AID 739;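 also: yeast cells grown in 1536-well plates; yeast grown about 18 h at 30C before absorbance read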
CYP2C19 inh = inhibitors of human CYP2C19. P33261. CYP2C19 Supersomes, luciferin-H EGE luminescence, 30 min. inhibition, % at 5 µM. 96,000 compounds, 21% hits;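 active = CYP2C19 inhibition above a set limit at 5 µM in the primary screen, cut at about 50% in these data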;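 also: plate controls were negative control wells for no effect and 2.5 mM tranylcypromine positive control for full effect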
CYP2C9 inhib = inhibitors of human CYP2C9. inhibition, % at 5 µM. P11712. 96,000 compounds, 20% hits. CYP2C9 Supersomes, luciferin-H conversion, luminescence;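 active = blocking of liver enzyme CYP2C9 beyond about 50% at 5 µM, limit read from the data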
PostGolgi ctrl = yeast control strain growth, post-Golgi counter-screen. efflux-deficient yeast background strain, growth absorbance A615, 16 h. inhibition, % at 10 µM. 98,000 compounds, 5% hits
* = called active by the depositor; . = no result given. Rule as the data show it, unless noted: active = inhibition above about 30%; inactive = the rest.

SMILES	CYP2C19 activ	CYP2C9 activ	PostGolgi yeast	CYP2C19 inh	CYP2C9 inhib	PostGolgi ctrl
CCOc1c2ccc(C(=O)N[C@H](C)C3CCCCC3)cc2nn1CC	0.9	0.9	-4	9	5	-3
O=c1cc(N2CCN(c3ccccc3F)CC2)[nH]c(=O)n1-c1ccc(Br)cc1	.	.	-2	.	.	6
NC(=O)NC(c1ccccc1)c1ccccc1	0.2	0.7	2	80*	28	3
O=C(CCSc1nccn1Cc1ccccc1)N1CCOCC1	0.9	1.2	1	15	-20	4
CC(NC(=O)c1ccc(CS(=O)(=O)c2ccc(Cl)cc2)o1)c1ccc2c(c1)OCCO2 (stereo not given)	0.5	0.3	4	50	74*	14
COCCOC(=O)C1=C(C)N(Cc2ccccc2)C(=O)NC1c1ccc(OC)cc1 (stereo not given)	0	0.3	-9	98*	74*	3
COc1cccc(N2C(=O)CC(N3CCc4ccccc43)C2=O)c1 (stereo not given)	0.2	1.4	13	83*	-43	6
O=C(NCc1nnc(SC/C=C/c2ccccc2)o1)c1ccco1	0.5	0.5	-10	47	50	-8
CCC(C(=O)Nc1nc(C)cs1)c1ccccc1 (stereo not given)	0.8	0.7	0	22	33	20
CC(NC(=O)c1cc2ccccc2o1)C(=O)O (stereo not given)	.	.	0	.	.	11
CCCC(=O)C1=C(c2ccccc2)C(C#N)(C#N)C(C#N)=C1N	0.7	0.3	-10	32	73*	-2
COc1cc(OC)cc(C(=O)NC(=S)NCCc2ccccc2)c1	0.5	0.5	19	48	51*	9
Cn1c(-c2ccccc2)cnc1SCc1nc2ccccc2c(=O)[nH]1	0	0.8	1	100*	21	2
COc1ccc(CNC(=O)CN(C(=O)c2cc3sccc3n2C)C2CCCC2)cc1	0.9	0.8	-4	6	15	1
O=C(COc1ccc(Cl)cc1)Nc1nc(-c2ccc(S(=O)(=O)N3CCOCC3)cc2)cs1	0.4	0.1	-6	58*	92*	12
COc1ccc(CCSc2nnc(C3CCCCC3)n2N)cc1	0.4	0.5	8	58*	52*	18
COc1ccc(C(=O)N/N=C2/SCC(=O)N2Cc2ccc3c(c2)OCO3)cc1OC	1	0.8	-5	-1	23	-9
O=C(CN(C1CCCCC1)S(=O)(=O)c1ccc(F)cc1)NCCCO	1	0.9	6	-1	7	5
Nc1nc(Nc2cccc(F)c2)nc2ccccc12	0.4	0.4	-8	62*	56*	-3
Cc1ccc(OCc2ccoc2C(=O)O)cc1C	1	1.1	6	-2	-14	6
COc1cc(C)c(Br)cc1S(=O)(=O)NCc1ccccc1	0.3	1.4	6	65*	-38	3
COc1ccccc1N1CCN(C(=O)c2nn(-c3ccccc3OC)c(=O)c3ccccc23)CC1	0.5	0.4	3	49	58*	1
Cc1cc(C)n2nc[n+](C)c2n1	1	0.8	24	2	20	1
CN1CCN(C(=O)/C(=C\c2ccccc2)c2ccccc2)CC1	0.8	1.1	-2	21	-10	5
N#CC1=C(N)Oc2cc(O)ccc2C1c1ccncc1 (stereo not given)	0.2	0.1	-3	84*	92*	-2
SMILES	CYP2C19 activ	CYP2C9 activ	PostGolgi yeast	CYP2C19 inh	CYP2C9 inhib	PostGolgi ctrl
CCOC(=O)/C(C#N)=C1/SC(CCO)C(=O)N1c1ccccc1 (stereo not given)	.	.	4	.	.	-1
CCCCCCn1c(C(C)NC(=O)c2ccco2)nc2ccccc21 (stereo not given)	0.6	0.4	3	42	56*	14
C=CCOC(=O)C1=C(C)Nc2ncnn2C1c1cccs1 (stereo not given)	0.6	0.7	31*	42	32	15
O=C(Nc1nccs1)c1cccc(S(=O)(=O)N2CCOCC2)c1	.	.	-5	.	.	-4
Cc1ccc(NC(=O)Cn2cccc2)cc1Cl	0.5	1	-5	52*	4	1
CC1=CC(C)C2(CO)COC(c3ccccc3O)C1C2C (stereo not given)	0.1	0.4	1	90*	64*	5
COc1ccc(C(=O)OCC(=O)Nc2ccc(F)c(F)c2)cc1OC	0.4	0.7	-12	58*	29	14
